Reference: PubChem BioAssay AID1347426 (Functional Genomics Laboratory (NCATS/FGL), 2020)
The campaign covered roughly 31,000 sequences. About 1,400 (4.5%) were called active.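 How the source made its calls: active means median seed-adjusted z-score above 1 or below -1; inactive means the rest.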 The full list was thinned out, with actives kept by preference.

Assay: Novel Modifiers of Survival Motor Neuron (SMN) Protein: Gene Identification via Genome-wide siRNA Screen
Settings: HEK293T SMN2-luciferase reporter, siRNA knockdown, 72 h; actives lie on both sides
In short: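 Each of three siRNAs per gene is reverse-transfected (1 pmol) into reporter HEK293T cells whose luciferase output tracks SMN protein level. After 72 h culture, ONE-Glo luminescence is control-normalized, log10-transformed and MAD-standardized; Common Seed Analysis deprioritizes seed-driven hits.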

Row | Sequence | median seed-adjusted z-score
1 | CAUACGAGGUAUUAUCAAATT against DNAJB7 | 0.684 (inactive)
2 | AGCUGAUGUUCGAGCAGUATT against ACTL6B | 0.0703 (inactive)
3 | CAUUCUCAGUCAUCAUAGATT against ATP8A2 | 0 (inactive)
4 | AGCUACCGAUGGAAGAGGATT against CLK3 | -1.11 (active)
5 | CCCGGAGAAUUCUCAAUGATT against NENF | -0.778 (inactive)
6 | AAAACUUACGAACAACAAATT against TBR1 | -0.388 (inactive)
7 | GGGCGAGUAUGACCGAUCATT against CTRL | 0.0758 (inactive)
8 | CUACAAGCAUCGAUAGUAATT against EIF4G3 | -0.0562 (inactive)
9 | GCAUUAAUAACAUUACGUUTT against ZNF236 | 0.683 (inactive)
10 | GUCCCGAUCUGUGCUCUGATT against DUSP2 | 0.576 (inactive)
11 | AGCCUUUAGUGUCCGUUCATT against ZNF347 | 0 (inactive)
12 | GGCUUGCUGUAAUUACCCATT against ABCB1 | -0.384 (inactive)
13 | GGAUGAAGGUAGUUACGUUTT against RAVER2 | -0.258 (inactive)
14 | GCAAGAUUAGACAUACUGATT against PSMC6 | -0.578 (inactive)
15 | AUAAAUACCUCGGACAUUATT against EIF1AX | 0.878 (inactive)
16 | GCAUAUGACUUGUAUUCCUTT against TFB2M | 0.206 (inactive)
17 | CUCCAGAUAUAGACCUCAATT against TRIM22 | 0.363 (inactive)
18 | CCCUUACCCAAAACGAGAATT against CDK8 | -1.47 (active)
19 | GGCUCCUCCUUGUACUCAATT against FOXO3 | -0.712 (inactive)
20 | GGGUAAUUGGAACAUGUUUTT against RCN3 | -2.44 (active)
21 | GGUUUGGAGCGAGAGUGGATT against ASB10 | 0 (inactive)
22 | GGAAACCUCUGGACCUCUATT against ARID1A | -1.14 (active)

Row | Sequence | median seed-adjusted z-score
23 | GCUCCAAUGUCUACAGAAATT against MRGPRE | -0.65 (inactive)
24 | CGACAAGUUGAAGACCAUATT against CRMP1 | -0.354 (inactive)
25 | GGAGGCAUUUGAAGUUCCATT against FARP1 | -0.487 (inactive)
26 | GUCUUUAAUGCGCACUAUATT against FEZF1 | 0.155 (inactive)
27 | CCCUGAUCCUAUAGCUAUUTT against ART4 | -0.0808 (inactive)
28 | GGCCUUCGGCUAAAAGAGATT against KIF22 | 0.283 (inactive)
29 | GCUUGCAGUUAAUAUCAUUTT against ODC1 | -1.64 (active)
30 | GGUAGACUGUCAUCGUGAATT against RAD50 | 0.266 (inactive)
31 | GGUUGGUCUCCUCUUCAUATT against PSMD10 | 0.265 (inactive)
32 | CUCAGAGUGCAGAACCACATT against TRIM15 | 0.292 (inactive)
33 | GCUGCUCCCGGAAAUGCAATT against ISOC2 | -0.599 (inactive)
34 | GGAACUCGUGCAUCUCCAATT against CD93 | -0.0879 (inactive)
35 | CAUCGAAUCCUUACCCGAATT against AASDHPPT | 0.64 (inactive)
36 | UGAUAGAGAUCAACCCAUATT against PSMB5 | -1.37 (active)
37 | CGCUAUACCUACCAGCAAATT against DNAJB12 | 0 (inactive)
38 | CCACGAUGUGGGAUAAUAATT against GALNAC4S-6ST | 0.218 (inactive)
39 | CUGUCCAUCUGGGUCGUGATT against SLC30A2 | -0.402 (inactive)
40 | GCCUUUCAGUCAUCGCGCATT against PLXND1 | -0.064 (inactive)
41 | CAAUGUUAGGAGUCAGUCATT against ACTL6A | 1.11 (active)
42 | GCUCAAAUGGAGAACUAAATT against GALNT8 | -0.283 (inactive)
43 | CUCUCUUCGUAGAUCAAGATT against SFRS7 | 0.44 (inactive)
44 | CAACCAAUAUAGAACUUCATT against RBBP5 | 0.169 (inactive)

Row | Sequence | median seed-adjusted z-score
45 | GGAAAACUGCGGCUGCAAATT against AP1S1 | -1.04 (active)
46 | CAACUACACUGUCAACUACTT against DTX2 | 0.0597 (inactive)
47 | CUAUGUCAGUGGUCCUGAATT against RETSAT | -1.7 (active)
48 | CUUCCGUUAUGAUACAGAATT against GABRA2 | -0.272 (inactive)
49 | GGAGAGGGUUGACAAAGUATT against PCYT1A | 0.0429 (inactive)
50 | CGAACCUAAUGCUCAACAATT against PREX2 | -0.0625 (inactive)
51 | GUUACGACCUGGAAGAUUATT against SPATA5L1 | 0.252 (inactive)
52 | UCAGUUACCUGCAUACCAATT against AEBP1 | -0.0536 (inactive)
53 | GAAUCCGGAUGAGUACUAUTT against PHF17 | 1.01 (active)
54 | CCAUGAAUUCUUACUUUUATT against VAC14 | 0.0825 (inactive)
55 | GCAUUGGUCUAGAGCUUUATT against SCPEP1 | -0.99 (inactive)
56 | UCGUUUUUACAGAUGUUAATT against SAP18 | 2.14 (active)
57 | GAUUCUUUUGAAAAAGUGATT against ZNF675 | -0.343 (inactive)
58 | CCAGCGAGCUGAUCCUCAATT against MYCN | 0.00242 (inactive)
59 | CUGUUAUUCUUCAUACCUATT against TAAR8 | 0.0792 (inactive)
60 | GCACGUACUUGAUUCAGCATT against ZNF34 | 0.0391 (inactive)
61 | GAAACUUUCAUUACGUAUATT against SNX7 | 0.146 (inactive)
62 | CGUCCAAGAUCGAACCCAUTT against HIRA | 0.286 (inactive)
63 | UCAACUGACUCAUACCUGUTT against KCNMB1 | -0.465 (inactive)
64 | UCAACUGCCCAUACACUUATT against LOC647743 | -0.203 (inactive)
65 | CCUGGACGAGUUUAUAAUATT against AP1S3 | 0.153 (inactive)
66 | GAUGGACAUUGAUAGCGAUTT against DTX3L | 0.0785 (inactive)

Row | Sequence | median seed-adjusted z-score
67 | GCGUGGAACCGGACAUCAATT against TPSD1 | 0.0848 (inactive)
68 | GCAAAUUGAUGAACCGGUUTT against CEP135 | -0.2 (inactive)
69 | GGAUUUGGAGUAGAUCAAUTT against TIAL1 | -0.985 (inactive)
70 | GCCGCAUCGUAGCUCGUAATT against RRAD | -0.267 (inactive)
71 | GAAUAGAUUUCAGUAGUAUTT against DDI2 | 1.27 (active)
72 | GGUCUGAAACUCUACUAUATT against SHPRH | 0.169 (inactive)
73 | GGAAAUCCUUCAUAUACAATT against ZNF549 | 0.0114 (inactive)
74 | CUGUUUAACUGUGAGAUCATT against ANP32E | -0.0648 (inactive)
75 | CUAUAGGAAUGUUGAAUAATT against WDR33 | 3.27 (active)
76 | AGACUAAACUACUCUCGAATT against WDR46 | -0.136 (inactive)
77 | CGCUCACACUGGGUUCCAATT against SLC34A1 | 0.139 (inactive)
78 | GGAAAAGUUCUGAAGACUATT against CPOX | -0.135 (inactive)
79 | CGAUAAAGACGGAUUCUAATT against MATK | -0.754 (inactive)
80 | GCCCUUACAGGGUAUCAAATT against DDX46 | -1.24 (active)
81 | GCUCGUAAACUAGCUAAUATT against RCOR3 | 0.0446 (inactive)
82 | CUUUGUCAGAGAUCACUUATT against PIPOX | 1.06 (active)
83 | GCACUAUAUGAAUACGCAATT against AUP1 | 0.305 (inactive)
84 | GGUGAAAGGUCAGAUCUAATT against ZNF436 | 0.00767 (inactive)
85 | GGCAGUACAUGUACGAUGATT against AGXT2L2 | -0.0495 (inactive)
86 | GCUCCUGGAGUUAAGCUUATT against SPINK2 | -0.431 (inactive)
87 | CCGCAGUUCUAGGUCCAAUTT against ABCC2 | -0.0464 (inactive)
88 | UGCGUUUUCUGAUAACUCATT against PTP4A2 | -1.45 (active)

Row | Sequence | median seed-adjusted z-score
89 | GGUCAUUGCCCGAACAAUATT against BNC1 | -0.631 (inactive)
90 | GCAACGUGUUGAUGAUGCATT against ADAD1 | -0.0795 (inactive)
91 | GAACUGAUAUCUGAAGAGATT against MLPH | -1.2 (active)
92 | GCGGGACAGAAGUUAGAUATT against HCCS | 0.00254 (inactive)
93 | AUAACUACCUGAUCAAGAATT against YWHAG | 1.98 (active)
94 | GCACGGUAAUUUUGACAGUTT against CD302 | 0.0818 (inactive)
95 | GGAUCUCAGUCAAAGGCAUTT against CPZ | -0.0748 (inactive)
96 | GAUGUAUUGUUACUACCAATT against SCNN1G | -0.616 (inactive)
97 | CAGGAUAUCGAAUCCCUAATT against PPFIA2 | 0.176 (inactive)
98 | CCUACGUUUUUAUUAUCUUTT against SLC2A14 | -1.09 (active)
99 | GUAUCAGAAUGAGAGUUCUTT against ACP2 | -0.00569 (inactive)
100 | GACCUUACCUCAGACUAGATT against EXOG | 0.746 (inactive)
101 | GACUCAUACGAGCGCAUUATT against SEMA4F | 0.139 (inactive)
102 | GGUAUACAAGGAAAGGUUATT against EIF4E | -0.404 (inactive)
103 | CGACCAAGAUUAUGGAAUUTT against ADAMTS17 | 0.257 (inactive)
104 | ACCCAGAUAUGGAUCUGCATT against TTLL10 | 0.211 (inactive)
105 | UCCUUUAACUCGACAGUCATT against DRG2 | -0.175 (inactive)
106 | GGACCACUAUUUACAGCAATT against FUCA2 | 0.562 (inactive)
107 | GGCCCAAGAUCUUCCCUAATT against GPR179 | -0.513 (inactive)
108 | GAUCAGGACUUUAUGUUCATT against ZNF225 | 0.0761 (inactive)
